We go through eight compounds from PubChem BioAssay (EPA / NIEHS).

Each structure is given as a SMILES string. Inconclusive results are not listed. Activity calls are given as the source filed them. How the source made its calls: active means hit-call score of the fitted dose curve at least 0.9, where 1 is the maximum; inconclusive means response in the unintended direction; inactive means score below 0.9.

For the assay, the target named is rat Vasopressin 1 Receptor (V1), Avpr1a (gene 25107) (UniProt P30560). Briefly: NVS_GPCR_rV1: NovaScreen (NVS) G Protein-Coupled Receptor Assay for rat Vasopressin 1 Receptor (V1) (AID 2283316). Summed up: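 Radioligand binding on rat liver membranes, 1.5 h incubation, filter-based scintillation counting. Single 25 uM screen in duplicate; chemicals meeting threshold (e.g. 30% inhibition) run in concentration-response up to 50 uM.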
Chain of rat Vasopressin 1 Receptor (V1), Avpr1a (gene 25107) (P30560 whole entry, looked up): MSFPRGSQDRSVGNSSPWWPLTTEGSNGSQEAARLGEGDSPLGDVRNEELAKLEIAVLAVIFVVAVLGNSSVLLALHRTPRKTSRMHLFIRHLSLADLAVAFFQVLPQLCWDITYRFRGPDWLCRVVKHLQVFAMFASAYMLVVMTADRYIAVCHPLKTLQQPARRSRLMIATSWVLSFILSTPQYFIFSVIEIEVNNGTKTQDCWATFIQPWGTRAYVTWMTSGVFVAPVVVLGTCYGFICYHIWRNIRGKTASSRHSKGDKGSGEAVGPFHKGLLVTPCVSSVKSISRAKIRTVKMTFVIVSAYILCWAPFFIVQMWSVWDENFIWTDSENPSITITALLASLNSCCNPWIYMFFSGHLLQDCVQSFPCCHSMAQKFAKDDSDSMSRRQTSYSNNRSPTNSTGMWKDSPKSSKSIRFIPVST
In the case of `NCc1cccc(C2CCN(C(=O)c3ccc(C#Cc4ccccc4F)o3)CC2)c1`, the compound was called inactive.
With `CCN(Cc1cccnc1)C(=O)c1cccc(Cl)c1[C@]1(C)C(=O)N(Cc2ccc(OC)cc2OC)c2ccc(Cl)cc21`, the AC50 was 29 µM (active).
With `O=C1O[C@H]([C@@H](O)CO)C(O)=C1O`, the AC50 was 6.57 µM (active).
Consider `COc1ccc2cc(S(=O)(=O)N[C@H](CC(=O)N[C@H](Cc3ccc(CN4[C@H](C)CCC[C@@H]4C)cc3)C(=O)N(C)C(C)C)c3ccc4c(c3)OCO4)ccc2c1`, for which the result was inactive.
Regarding `Clc1ccccc1C(c1ccccc1)(c1ccccc1)n1ccnc1`, the AC50 was 36.5 µM (active).
As for `Cc1occc1C(=O)Nc1ccc(C(=O)N2CCC(F)(F)/C(=C\C(=O)N3CCC(N4CCCCC4)CC3)c3ccccc32)cc1`, the outcome was inactive.
On to `Cc1c2ccccc2c(C)c2c1ccc1ccccc12`, for which the AC50 was 25 µM (active).
`CN(C)C(=O)C1(N2CCCCC2)CCN(CC[C@@]2(c3ccc(Cl)c(Cl)c3)CN(C(=O)c3ccccc3)CCO2)CC1`: the AC50 was 38.2 µM (active).

For orientation: AC50 means the concentration giving half of the maximal activity seen.
